# Measurements published in PubChem BioAssay (NCI).
# This is part of a sample that, as a whole, favours compounds with a hit. Of some 83,000 tested, about 20% had one in any assay.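 Single-concentration screen, 48 h exposure, 96-well plates. Endpoint: percent growth. Below 10 = active.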 Active and inactive are the calls of the source.
# Tests used:
# Assay in all cases: NCI-60 one-dose screen, 48 h (100 = growth as untreated, 0 = no growth, -100 = all killed)
# Settings in all cases: 10 µM unless noted
# NCI-H23 lung = tested on: NCI-H23 lung
# NCI-H226 lung = tested on: NCI-H226 lung
# NCI-H322M lung = tested on: NCI-H322M lung
# HOP-62 NSCLC = tested on: HOP-62 NSCLC
# NCI-H460 lung = tested on: NCI-H460 lung
# HOP-92 NSCLC = tested on: HOP-92 NSCLC
# NCI-H522 lung = tested on: NCI-H522 lung
# A549/ATCC NSCLC = tested on: A549/ATCC NSCLC
# 786-0 renal = tested on: 786-0 renal
# COLO 205 colon = tested on: COLO 205 colon
# DU-145 prostate = tested on: DU-145 prostate
# K-562 leukemia = tested on: K-562 leukemia
# MALME-3M melanoma = tested on: MALME-3M melanoma
# MDA-MB-231 breast = tested on: MDA-MB-231 breast
# RXF 393 renal = tested on: RXF 393 renal
# SF-268 CNS = tested on: SF-268 CNS
# SF-295 CNS = tested on: SF-295 CNS
# SF-539 CNS = tested on: SF-539 CNS
# UACC-257 melanoma = tested on: UACC-257 melanoma
# M14 melanoma = tested on: M14 melanoma
SMILES,growth (NCI-H23 lung),growth (NCI-H226 lung),growth (NCI-H322M lung),growth (HOP-62 NSCLC),growth (NCI-H460 lung),growth (HOP-92 NSCLC),growth (NCI-H522 lung),growth (A549/ATCC NSCLC),growth (786-0 renal),growth (COLO 205 colon),growth (DU-145 prostate),growth (K-562 leukemia),growth (MALME-3M melanoma),growth (MDA-MB-231 breast),growth (RXF 393 renal),growth (SF-268 CNS),growth (SF-295 CNS),growth (SF-539 CNS),growth (UACC-257 melanoma),growth (M14 melanoma)
CCN1C(=O)N(CC)C2NNC(Sc3c(C(=O)O)c4ccccc4n(CCC(C)C)c3=O)=NC21 (stereo not given),10.7% (inactive),30.4% (inactive),52.9% (inactive),27.3% (inactive),-7.83% (active),49.4% (inactive),-21.7% (active),12.4% (inactive),16% (inactive),-20.8% (active),17.7% (inactive),6.37% (active),46.5% (inactive),10.9% (inactive),-1.23% (active),49.3% (inactive),-16.5% (active),-53.4% (active),40% (inactive),12.1% (inactive)
COc1ccc2c(c1)C(Sc1ccc(Cl)cc1)c1c(nc(N)c(C#N)c1N)O2 (stereo not given),74.6% (inactive),64.9% (inactive),86.4% (inactive),61.8% (inactive),63.2% (inactive),76.7% (inactive),54.5% (inactive),53.7% (inactive),61.8% (inactive),87.2% (inactive),86% (inactive),47.6% (inactive),82.2% (inactive),56.4% (inactive),56.4% (inactive),46% (inactive),55.7% (inactive),61.8% (inactive),104% (inactive),66.4% (inactive)
FC(F)(F)c1cc2c(Cl)ncnc2n1CCC1CCOCC1,-14.4% (active),39% (inactive),-72.6% (active),6.11% (active),-68.8% (active),71.5% (inactive),-80% (active),97.6% (inactive),87.7% (inactive),71.5% (inactive),-99.6% (active),-26.3% (active),79.2% (inactive),0.4% (active),57.8% (inactive),-71.1% (active),70.8% (inactive),70.8% (inactive),37.6% (inactive),-83.5% (active)
COc1ccccc1NC(=O)N/N=C/c1c[nH]c2ccccc12,0.507% (active),19% (inactive),49.4% (inactive),47.6% (inactive),14.1% (inactive),47.7% (inactive),-37.1% (active),30.5% (inactive),14.9% (inactive),4.3% (active),17.6% (inactive),15.4% (inactive),54.6% (inactive),52.3% (inactive),-38.7% (active),30.9% (inactive),-14.5% (active),-11.4% (active),54.6% (inactive),14.8% (inactive)
CS(=O)(=O)Nc1cncc(-c2ccc3ncnc(NCc4ccccc4)c3c2)c1,21.8% (inactive),38.5% (inactive),47.2% (inactive),46.5% (inactive),83.3% (inactive),-12.3% (active),39.4% (inactive),90.1% (inactive),55% (inactive),41.9% (inactive),55.2% (inactive),33.6% (inactive),27.8% (inactive),40% (inactive),35.6% (inactive),31.7% (inactive),42.8% (inactive),23.9% (inactive),74.5% (inactive),49% (inactive)
FC(F)(F)CN1CCN(CCn2c(C(F)(F)F)cc3c(Cl)ncnc32)CC1,16.5% (inactive),86.7% (inactive),-22.9% (active),40.2% (inactive),-41.2% (active),72.2% (inactive),-79.3% (active),98.8% (inactive),84.6% (inactive),70.5% (inactive),30.9% (inactive),-20.3% (active),77.3% (inactive),-35.6% (active),59.7% (inactive),-18.5% (active),67.1% (inactive),66.6% (inactive),45.7% (inactive),-66.7% (active)
O=C(N=Nc1c(O)[nH]c2ccc(Br)cc12)c1ccc2nc(-c3ccc(Cl)cc3)[nH]c2c1,-69.4% (active),16.6% (inactive),6.48% (active),-55.9% (active),-19.4% (active),-9.49% (active),-47.2% (active),14.9% (inactive),-73.7% (active),-36.1% (active),-4.97% (active),10% (inactive),-34.7% (active),-89.5% (active),-42.3% (active),-16.2% (active),-62.8% (active),-100% (active),46% (inactive),-3.86% (active)
C/C(=N\Nc1ccc(C(=O)O)cc1)c1cnn(-c2cc(=O)[nH]c3ccc(C)cc23)c1C,106% (inactive),90.1% (inactive),98.2% (inactive),93.1% (inactive),109% (inactive),6.13% (active),89.4% (inactive),104% (inactive),93.2% (inactive),118% (inactive),107% (inactive),101% (inactive),83.3% (inactive),91.1% (inactive),93.7% (inactive),97.2% (inactive),95.5% (inactive),101% (inactive),106% (inactive),96.3% (inactive)
